Laboratory results as given in PubChem BioAssay AID743093 (The Scripps Research Institute Molecular Screening Center, 2013).
Among all 150,000 compounds or so, about 100 (0.067%) were called active. This excerpt belongs to a sample that is enriched for actives. Values without a mark were called inactive.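 The calls were made as follows: active = inhibition above the mean plus 3 SD of compounds within the control limits, set per campaign (cut at about 38% in these data); inactive = the rest.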

Assay: late stage P. falciparum gametocyte viability inhibitors, primary screen, ATP luminescence, HTS (AID 743093);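 also: 0% = DMSO wells and 100% = medium only without gametocytes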
Conditions: P. falciparum stage V gametocytes, 24 h, at 10.9 µM, stronger effect = higher value

SMILES	inhibition
CC(=O)Nc1ccc(Oc2ccc3c(c2)C(=O)NC3=O)cc1	10.6%
O=C1NC[C@@H](c2ccccc2)OC(=O)[C@H](Cc2ccc(F)cc2)CC/C=C/C[C@H]1CC(=O)N(CCO)Cc1ccccc1	4.53%
CCOC(=O)c1cnc(COc2ccccc2Cl)[nH]c1=O	-10.2%
Cc1ccc2c(O)c(Cc3ccccc3)c(=O)[nH]c2n1	-11.8%
O=Cc1c(NCCCN2CCCC2=O)c2ccccc2[nH]c1=O	-5.27%
COc1cc(NC(=O)c2ccc(CNc3c(N4CCCC4)c(=O)c3=O)cc2)cc(OC)c1OC	-11.3%
Cc1cccc(NC(=O)COC(=O)CCc2ccccc2)c1C	-7.45%
Cc1cccc(C(=O)N2CCC(c3nc4ccccc4s3)CC2)c1	13%
O=C(Cc1ccc(Br)cc1)NCCc1ccccc1	15.4%
O=C(N[C@@H](Cc1ccccc1)C(=O)OCc1ccccc1)c1nc[nH]c1C(=O)N[C@@H](Cc1ccccc1)C(=O)OCc1ccccc1	0.44%
CCCc1ccc(OCCNC(=O)c2ccccc2Br)cc1	17.8%
COc1cc(OC)cc(-c2sc3ccc(OC)cc3c2-c2ccc3cc[nH]c3c2)c1	5.06%
COc1cc2c(cc1OC)C(c1ccccc1Br)NC(=O)C2 (stereo unspecified)	1.27%
COc1ccc(NC(=O)CS(=O)(=O)c2ccccc2)cc1	34.6%
CCOc1cc2ccccc2cc1C(=O)Nc1ccccn1	3.24%
CC1CN(c2nc(Nc3ccccc3)nc(N)c2[N+](=O)[O-])CC(C)O1 (stereo unspecified)	-1.38%
COC(=O)c1ccc(COc2cc([N+](=O)[O-])cc3cccnc23)cc1	2.3%
CC(C)CCN1NC2(CCC(C)CC2)NC1=S (stereo unspecified)	0.86%
CCOc1cc(/C=C2\C(=N)N3N=C(C)SC3=NC2=O)ccc1OCCOc1ccccc1	-11.6%
CCc1ccc(NC(=O)N[C@H](C(=O)O)C(C)CC)cc1 (stereo partly specified)	-3.41%
CCOc1cc(/C=N/Nc2cc(C)nc3ccc(C)cc23)ccc1O	10.4%
C/C(=C/c1ccccc1)C(=O)N1CCN(c2ccccc2)CC1	5.72%
CC(=O)c1ccc(N2Cc3ccccc3C2)cc1	9.41%

SMILES	inhibition
COc1ccc(N2CCN(C(=O)c3cccs3)CC2)cc1	-16.6%
COc1ccc(OC)c(C(=O)NC(CC(N)=O)c2ccc(N3CCC(N4CCCCC4)CC3)c([N+](=O)[O-])c2)c1 (stereo unspecified)	0.29%
COc1cc(OC)cc(-c2c(C#Cc3ccsc3)c3cc(-c4ccc(SC)cc4)ccc3n2C)c1	3.56%
Cc1ccc(C(=O)NNC2=Nc3cc([N+](=O)[O-])ccc3OC2)cc1	5.16%
CCc1cc(CNC(=O)CC2C(=O)NCCN2Cc2ccccc2C(F)(F)F)on1 (stereo unspecified)	-0.11%
CCCNC(=S)N1CCC(NC(=O)c2ccc(OC)cc2)CC1	-3.26%
CCOC(=O)[C@H]1[C@H]2COc3cc(OC)ccc3[C@@H]2N2C(=O)CN(Cc3ccc(Cl)cc3)C(=O)[C@@]12C	-23.5%
CC(C)CC(CCc1ccccc1)OS(N)(=O)=O (stereo unspecified)	-58.7%
CCOC(=O)c1c(C)[nH]c2c1-c1ccccc1C(=O)C2=O	50.2% (active)
COc1ccccc1-c1nnc(-c2ccc(F)cc2)o1	-17.9%
CCOC(=O)CSc1nc(C)c(Oc2ccc(Cl)cc2Cl)c(=O)[nH]1	-4.17%
Cc1ccc(S(=O)(=O)Nc2nc(C)cc(N/N=C/c3ccc(O)cc3)n2)cc1	42.5% (active)
Cc1cc(C)n(-c2ccc(Cl)c(C(=O)O)n2)n1	8.49%
CCc1nnc(NS(=O)(=O)c2ccc(NC(=O)c3cccc(OC(F)(F)C(F)F)c3)cc2)s1	-3.99%
COc1ccc(C)cc1NC(=O)CNCc1cccs1	7.68%
CCCCC(CC)CNCc1cccn1CCN1CCOCC1 (stereo unspecified)	-25.6%
COc1ccccc1C(=O)Nn1cnnc1	-1.75%
O=S(=O)(c1cccc(C(F)(F)F)c1)N1CCN(c2cnccn2)CC1	-34.2%
COc1ccc(CCNC(=O)Cc2ccc(C)cc2)cc1OC	-9.83%
COc1ccc(NC(=O)c2cc(-c3ccc(C)cc3)on2)cc1	-2.96%
Cc1ccc(-c2ccnc3[nH]n(-c4ccccc4)c(=O)c23)cc1	-20.9%
O=C(C1CCC1)N1CCN(c2ccccc2)CC1	10.5%
CC(=O)Cn1cnc2c(cnn2-c2ccccc2)c1=O	2.17%

SMILES	inhibition
COC(=O)CN1C(=O)[C@H]2[C@@H](C3CC3)N3C(=O)CN(Cc4ccc(-c5ccccc5)cc4)C(=O)[C@@]3(Cc3ccccc3)[C@H]2C1=O	-19.5%
CCOc1cc(C)ccc1OCc1nnc(SCC(=O)Nc2cccc(C(=O)O)c2)n1-c1ccccc1	15.6%
CN(C)CCCNC(=S)N1CCC(c2nc3ccccc3[nH]2)CC1	-17.4%
O=C(N[C@@H]1C/C=C\C[C@@H](CC(=O)N(CCO)Cc2ccccc2)C(=O)N[C@H](Cc2ccccc2)COC1=O)OCC1c2ccccc2-c2ccccc21	-0.76%
Nc1cccnc1Sc1ccccc1	-1.9%
Cc1cccc(C)c1OCCN1CCOCC1	-12.2%
CCOc1ccc(-n2c(SCC(N)=O)nnc2-c2ccco2)cc1	-6.2%
CC(=O)Nc1ccc(NC(=O)CSc2nnnn2-c2ccccc2F)cc1	-3.76%
Cc1cc(-c2n[nH]c(=S)n2/N=C/c2ccco2)n[nH]1	9.38%
Cc1cccc(NC(=O)C(C)SCc2ccccc2)c1 (stereo unspecified)	-2.36%
Nc1cc(N)nc(SCc2cccc(F)c2)n1	-27.3%
COc1ccc(C(C#N)(CC(=O)O)c2cnccn2)cc1OC (stereo unspecified)	-25%
COc1ccc(-c2c(C#Cc3ccccc3)c3ccccc3n2C)cc1	-4.41%
CC(C)c1cc(CN2CCOCC2)cc(C(C)C)c1O	-5.85%
COc1ccc(-c2sc3ccc(OC)cc3c2C#Cc2ccccn2)cc1	11.6%
COc1ccc(S(=O)(=O)NCCCc2ccccc2)cc1	-6.3%
CCN1N=C(c2ccccc2)CCC1=O	-22.1%
C/C(=N/NC(=O)CN1CCN(S(=O)(=O)c2ccc(Br)cc2)CC1)c1ccncc1	-12.4%
COc1cc2c(cc1OC)C(C(=O)Nc1cc(C)c(OC)c(C)c1)CC(=O)N2 (stereo unspecified)	5.54%
Cc1nc([N+](=O)[O-])cn1CC(=O)Nc1ccc(Cl)cc1	2.38%
CC(=O)NCC(=O)NC1CCCc2c1cnn2-c1ccccc1F (stereo unspecified)	-0.98%
Cc1cc(C)n(-c2nc(O)cc(=O)[nH]2)n1	9.58%
CC(C)Cc1nnc(NC(=O)CCc2ccccc2)s1	-5.6%

SMILES	inhibition
COc1cccc2oc(CCc3ccccc3)cc(=O)c12	-20%
COc1ccc(CCNC(=O)C2CCCN2C(=O)Nc2ccccc2)cc1OC (stereo unspecified)	11.4%
COc1cc(OC)cc(-c2c(-c3cccs3)c3cc(-c4ccc(OC)nc4)ccc3n2C)c1	-3.15%
O=C1N[C@@H](Cc2ccccc2)C(=O)N2[C@H]1C[C@]1(Br)c3ccccc3N(S(=O)(=O)c3ccccc3)[C@H]21	12.6%
CCNC(=O)CCc1nc(-c2ccc(C)cc2)no1	-1.21%
O=[N+]([O-])c1ccc(NC(=S)N2CCN(c3ccccn3)CC2)cc1	3.29%
O=C(c1ccc(F)cc1)n1cc(C(=S)N2CCOCC2)c2ccccc21	0.53%
CCCNC(=O)CSc1nc(Cc2ccccc2)nc2ccccc12	-0.29%
COC(=O)[C@]1(C)N[C@H](c2ccc(-c3ccc(Cl)c(Cl)c3)cc2)[C@@H]2C(=O)N(C)C(=O)[C@@H]21	15.7%
O=C(CN1CCN(c2ccc(F)cc2)CC1)Nc1ccccc1	-14.6%
Cc1ccccc1NC(=O)N1CCCC1C(=O)NCc1ccccc1 (stereo unspecified)	1.78%
CCN1C(=S)N[C@@H](CCc2ccccc2)[C@H](C(=O)OC)[C@H]1C	12.5%
CC1=CC(C)(C)NC(=S)N1NC(=O)c1ccccc1Cl	-21.8%
O=C(c1ccco1)N1CCN(CCOc2ccccc2)CC1	-1.67%
CCC(C)CCN1CCN=C1N(C)C (stereo unspecified)	4.3%
CCOC(=O)c1c(N)sc2c1CCCC2=O	-6.75%
CCC(CO)Oc1cc(NC(=O)c2cccc(F)c2)c2ncn(C(C)C)c2c1 (stereo unspecified)	-8.65%
Cc1ccc(S(=O)(=O)Nc2nc(C)cc(-n3nc(C)cc3C)n2)cc1	10.5%
OC(CNC1CCCC1)COc1ccc(F)cc1 (stereo unspecified)	-4.99%
Cc1ccc(S(=O)(=O)NCCCn2ccnc2)cc1C(=O)NC(C)C	2.4%
CC(C)(C)NC(=O)/C(=C/c1cccnc1)NC(=O)c1ccco1	-3.01%
CC(=O)C(C)n1cnc2scc(-c3ccc(C)cc3)c2c1=O (stereo unspecified)	13.9%
Cc1ccc(S(=O)(=O)N2CCN(c3ccccc3)CC2)cc1C	0.96%

SMILES	inhibition
COc1ccccc1C1=CC(=O)C[C@H](c2ccc(F)cc2)C1	-32.5%
O=C(Nc1nnc(CCN2CCCCC2)s1)c1cccc(Cl)c1	7.08%
CC(C)=CCN1CCN(CCCc2ccccc2)CC1CCO (stereo unspecified)	26.8%
CCSCc1nc(N)nc(NCCc2ccccc2)n1	-2.31%
O=C(COc1ccccc1)N1CCN=C1SCc1cccc(F)c1	8.04%
C=CC[C@@H](CC(=O)N[C@@H](CO)Cc1ccccc1)C(=O)NCCOC(=O)[C@@H](CC=C)CC(=O)OC(C)(C)C	-18.1%
CN(C(=O)c1cccc(NC(=O)Cc2ccc([N+](=O)[O-])cc2)c1)C1CCC1	-9.69%
COc1ccc(NC(=O)C2C3CCC(O3)C2C(=O)O)cc1OC (stereo unspecified)	7.46%
O=C(c1ccco1)N1CCN(c2cccc(Cl)c2)CC1	4.74%
Cc1cc(N/N=C\c2ccc(Br)cc2)nc(-n2nc(C)cc2C)n1	-0.66%
COc1ccc(N(CC(=O)NCCSCc2cccc(Cl)c2)S(C)(=O)=O)cc1	1.88%
COc1ccc(-c2cc3ncccc3cn2)cc1	-25%
CSc1ccc(S(=O)(=O)N2CCC(C(=O)NCCc3ccccc3)CC2)cc1	-3.09%
CC(C)NC(=O)/C(C#N)=C\c1ccc(N(C)C)c(Br)c1	7.74%
C[C@@H]1NC(=O)[C@@]2(C)[C@@H](c3ccccc3)[C@H]3COc4ccccc4[C@@H]3N2C1=O	-7.28%
CCOC(=O)c1c(C)[nH]c(=S)c(C#N)c1-c1ccccc1	-28.7%
O=S(=O)(c1ccc(Cl)cc1)N1CCCN(c2ccc(C(F)(F)F)cn2)CC1	-9.4%
O=C1C=C(c2cccc(Cl)c2O)C[C@@H](c2ccc(F)cc2)C1	-16.5%
O=C(CN1CCCCCC1)Nc1ccc(Br)cc1[N+](=O)[O-]	-7.18%
